{"source": "PubChem BioAssay (EPA / NIEHS)", "key": {"[1]": {"system": "rabbit Platelet Activating Factor Receptor (PAF), gene 100354046", "experiment": "NVS_GPCR_rabPAF: NovaScreen (NVS) G Protein-Coupled Receptor Assay for rabbit Platelet Activating Factor Receptor (PAF) (AID 2283287)", "how_it_was_run": "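Rabbit platelet membrane preparation; radioligand displacement read by filter-based scintillation counting 1 h after dosing, loss of signal versus DMSO. Primary screen in duplicate at 25 uM, actives followed up in concentration series.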"}, "[2]": {"molecular_target": "rat Adrenergic, Alpha 1, Non-selective Receptor (Adra1), Adra1a (gene 29412) (UniProt P43140)", "sequence (P43140 whole entry, looked up)": "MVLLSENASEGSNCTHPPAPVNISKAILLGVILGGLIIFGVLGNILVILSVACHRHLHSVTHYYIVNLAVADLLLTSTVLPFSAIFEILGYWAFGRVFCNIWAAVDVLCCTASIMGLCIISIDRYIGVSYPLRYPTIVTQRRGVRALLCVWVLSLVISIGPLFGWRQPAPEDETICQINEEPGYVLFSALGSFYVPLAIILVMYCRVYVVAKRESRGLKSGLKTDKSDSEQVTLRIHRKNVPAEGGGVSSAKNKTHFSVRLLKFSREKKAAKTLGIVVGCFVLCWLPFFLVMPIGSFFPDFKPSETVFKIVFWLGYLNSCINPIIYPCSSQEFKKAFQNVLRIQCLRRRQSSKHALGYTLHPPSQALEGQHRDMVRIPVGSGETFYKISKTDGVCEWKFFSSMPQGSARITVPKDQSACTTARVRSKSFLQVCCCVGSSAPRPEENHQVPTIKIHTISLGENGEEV", "experiment": "NVS_GPCR_rAdra1_NonSelective: NovaScreen (NVS) G Protein-Coupled Receptor Assay for rat Adrenergic, Alpha 1, Non-selective Receptor (Adra1) (AID 2283289)", "how_it_was_run": "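Chemicals first screened in duplicate at 25 uM, then actives tested in concentration series up to 50 uM. Binding measured as displacement of radioligand from rat forebrain membrane receptors, 1 h, filtration with scintillation readout; DMSO baseline.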"}, "[3]": {"molecular_target": "guinea pig Serotonin, 5-Hydroxytryptamine Receptor 4 (5HT4), HTR4 (gene 100135548) (UniProt O70528)", "sequence (O70528 whole entry, looked up)": "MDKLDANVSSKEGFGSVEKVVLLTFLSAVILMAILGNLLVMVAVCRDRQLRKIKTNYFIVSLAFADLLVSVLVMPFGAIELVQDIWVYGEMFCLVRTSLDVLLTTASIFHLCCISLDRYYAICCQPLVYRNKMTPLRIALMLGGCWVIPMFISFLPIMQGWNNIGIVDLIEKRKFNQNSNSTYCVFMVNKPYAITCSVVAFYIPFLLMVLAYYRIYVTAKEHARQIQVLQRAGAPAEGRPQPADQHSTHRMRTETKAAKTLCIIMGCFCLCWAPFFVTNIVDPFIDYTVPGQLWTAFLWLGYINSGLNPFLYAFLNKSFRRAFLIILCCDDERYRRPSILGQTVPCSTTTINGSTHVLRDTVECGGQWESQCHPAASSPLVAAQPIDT", "experiment": "NVS_GPCR_g5HT4: NovaScreen (NVS) G Protein-Coupled Receptor Assay for guinea pig Serotonin, 5-Hydroxytryptamine Receptor 4 (5HT4) (AID 2283294)", "how_it_was_run": "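Compounds first screened in duplicate at 25 uM, actives followed up in concentration series. Binding measured as displacement of specific radioligand from guinea pig striatal membranes, 1 h, filter-based scintillation read-out versus DMSO baseline.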"}, "[4]": {"molecular_target": "rat Serotonin, 5-Hydroxytryptamine Receptor (5HT), Non-Selective Binding, Htr1a (gene 24473) (UniProt P19327)", "sequence (P19327 whole entry, looked up)": "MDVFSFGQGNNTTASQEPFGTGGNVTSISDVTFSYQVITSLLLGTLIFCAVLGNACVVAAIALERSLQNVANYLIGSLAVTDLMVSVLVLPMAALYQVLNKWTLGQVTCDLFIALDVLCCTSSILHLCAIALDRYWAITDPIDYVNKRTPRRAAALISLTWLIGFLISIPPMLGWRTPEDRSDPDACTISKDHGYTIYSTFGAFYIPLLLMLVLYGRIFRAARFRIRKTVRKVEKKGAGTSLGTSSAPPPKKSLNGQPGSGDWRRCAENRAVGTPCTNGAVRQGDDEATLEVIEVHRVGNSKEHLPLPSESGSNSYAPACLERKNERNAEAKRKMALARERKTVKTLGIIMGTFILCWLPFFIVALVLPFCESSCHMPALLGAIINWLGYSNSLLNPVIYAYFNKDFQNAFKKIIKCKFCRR", "experiment": "NVS_GPCR_r5HT_NonSelective: NovaScreen (NVS) G Protein-Coupled Receptor Assay for rat Serotonin, 5-Hydroxytryptamine Receptor (5HT), Non-Selective Binding (AID 2283295)", "how_it_was_run": "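Rat cortex membrane preparation incubated 1 h with radioligand and test chemical; bound radioactivity counted after filtration. Screening began in duplicate at 25 uM with concentration-series follow-up; fitting relative to DMSO.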"}, "[5]": {"molecular_target": "rat Adrenergic, Alpha 1A Receptor (Adra1A), Adra1a (gene 29412) (UniProt P43140)", "sequence (P43140 whole entry, looked up)": "as the sequence (P43140 whole entry, looked up) above", "experiment": "NVS_GPCR_rAdra1A: NovaScreen (NVS) G Protein-Coupled Receptor Assay for rat Adrenergic, Alpha 1A Receptor (Adra1A) (AID 2283296)", "how_it_was_run": "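Filter radiodetection after 1 h competitive binding on CEC-pretreated rat cortical membranes. Duplicate single-point screening at 25 uM; active chemicals retested across concentration series.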"}, "[6]": {"molecular_target": "mouse Cholecystokinin, CCK2 Receptor (CCKB), Cckbr (gene 12426) (UniProt P56481)", "sequence (P56481 whole entry, looked up)": "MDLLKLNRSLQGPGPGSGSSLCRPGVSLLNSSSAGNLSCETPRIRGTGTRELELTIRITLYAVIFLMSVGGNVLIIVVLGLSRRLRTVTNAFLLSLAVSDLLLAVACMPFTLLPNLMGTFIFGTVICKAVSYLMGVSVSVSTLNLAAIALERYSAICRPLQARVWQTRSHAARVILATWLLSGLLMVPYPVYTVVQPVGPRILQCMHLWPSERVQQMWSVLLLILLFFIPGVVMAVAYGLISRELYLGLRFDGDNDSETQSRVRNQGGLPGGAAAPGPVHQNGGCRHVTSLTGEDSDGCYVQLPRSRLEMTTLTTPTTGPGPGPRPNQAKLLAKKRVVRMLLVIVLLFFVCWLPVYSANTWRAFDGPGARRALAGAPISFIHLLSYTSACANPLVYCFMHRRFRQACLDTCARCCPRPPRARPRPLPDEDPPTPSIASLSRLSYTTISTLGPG", "experiment": "NVS_GPCR_mCKKBCentral: NovaScreen (NVS) G Protein-Coupled Receptor Assay for mouse Cholecystokinin, CCK2 Receptor (CCKB) (AID 2283293)", "description": "(§1) NVS_GPCR_mCKKBCentral is a biochemical, single-readout assay that uses extracted gene-proteins from Mouse forebrain membranes in a tissue-based cell-free assay. Measurements were taken 2 hours after chemical dosing in a 96-well plate.NVS_GPCR_mCKKBCentral is one of one assay component(s) measured or calculated from the NVS_GPCR_mCKKBCentral assay. It is designed to make measurements of radioligand binding, a form of binding reporter, as detected with scintillation counting signals by Filter-based radiodetection technology.Data from the assay component NVS_GPCR_mCKKBCentral was analyzed into 1 assay endpoint. This assay endpoint, NVS_GPCR_mCKKBCentral, was analyzed in the positive analysis fitting direction relative to DMSO as the negative control and baseline of activity. Using a type of binding reporter, loss-of-signal activity can be used to understand changes in the binding as they relate to the gene Cckbr. Furthermore, this assay endpoint can be referred to as a primary readout, because the performed assay has only produced 1 assay endpoint. To generalize the intended target to other relatable targets, this assay endpoint is annotated to the gpcr intended target family, where the subfamily is rhodopsin-like receptor.\n(§2) Binding assays used specific radioligands (tritiated, iodinated) with non-radioactive competitive displacement ligands in agonist or antagonist protocols (as indicated) and various reference compounds and inhibitors to titrate specific binding to receptors and transporters. Most enzyme assays (CYPs, kinases, phosphatases, proteases, HDACs) used recombinant protein and specific substrates (fluorescence mostly, some colorimetric and radioactive) and inhibitors, followed by a biochemical separation of substrate and product. All assays for the biochemical HTS were initially run in duplicate at a single concentration (10 uM for CYP450 assays and 25 uM for all others). Assay-chemical combinations meeting a pre-defined threshold (e.g., 30% inhibition and other criteria defined below) were then run in singleton concentration-response format with maximum concentration of 20 uM for CYPs and 50 uM for all others. Each assay was run with positive and negative controls, and concurrent controls on every plate. The follow-up (secondary) screen tested active chemical-pairs in concentration series, as well as a few additional assays not tested in the primary screen, some selected negative inactives, and several cases re-run in the concentration series for confirmatory purposes."}, "[7]": {"system": "rat Adrenergic, Alpha 1B Receptor (Adra1B), gene 24173", "experiment": "NVS_GPCR_rAdra1B: NovaScreen (NVS) G Protein-Coupled Receptor Assay for rat Adrenergic, Alpha 1B Receptor (Adra1B) (AID 2283297)", "how_it_was_run": "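Filter-binding radioligand competition on membranes from rat liver, read after 1 h by scintillation counting. Single-concentration duplicate screen at 25 uM, followed by concentration-response on actives, normalised to DMSO.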"}, "[8]": {"molecular_target": "rat Adrenergic Receptor, Beta (Adrb), Non-selective Binding, Adrb1 (gene 24925) (UniProt P18090)", "sequence (P18090 whole entry, looked up)": "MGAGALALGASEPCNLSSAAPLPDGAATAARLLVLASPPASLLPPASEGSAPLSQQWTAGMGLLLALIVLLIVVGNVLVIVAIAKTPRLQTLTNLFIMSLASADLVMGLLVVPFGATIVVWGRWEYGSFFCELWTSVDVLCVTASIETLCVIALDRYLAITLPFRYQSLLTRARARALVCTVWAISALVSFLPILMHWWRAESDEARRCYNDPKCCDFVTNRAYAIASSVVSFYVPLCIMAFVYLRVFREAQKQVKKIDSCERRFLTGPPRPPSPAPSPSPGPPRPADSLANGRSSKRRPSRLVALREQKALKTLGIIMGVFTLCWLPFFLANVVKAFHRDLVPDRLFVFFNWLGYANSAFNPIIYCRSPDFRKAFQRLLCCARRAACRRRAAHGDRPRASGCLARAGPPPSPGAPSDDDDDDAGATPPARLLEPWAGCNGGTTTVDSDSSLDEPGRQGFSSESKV", "experiment": "NVS_GPCR_rAdrb_NonSelective: NovaScreen (NVS) G Protein-Coupled Receptor Assay for rat Adrenergic Receptor, Beta (Adrb), Non-selective Binding (AID 2283298)", "description": "as §1, with “NVS_GPCR_rAdrb_NonSelective” for “NVS_GPCR_mCKKBCentral”, “Rat cortical” for “Mouse forebrain”, “1 hour” for “2 hours”, “48-well plate.NVS_GPCR_rAdrb_NonSelective” for “96-well plate.NVS_GPCR_mCKKBCentral”, “NVS_GPCR_rAdrb_NonSelective,” for “NVS_GPCR_mCKKBCentral,”, “Adrb1.” for “Cckbr.”\nas §2"}, "[9]": {"system": "5-hydroxytryptamine receptor 2C (pig)", "experiment": "NVS_GPCR_p5HT2C: NovaScreen (NVS) G Protein-Coupled Receptor Assay for pig Serotonin, 5-Hydroxytryptamine Receptor 2C (5HT2C) (AID 2283288)", "how_it_was_run": "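Radioligand displacement on membranes from pig choroid plexus, detected by filter scintillation counting after 1 h. Tested first at a single 25 uM in duplicate, then in concentration-response for actives; DMSO served as baseline.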"}, "[10]": {"molecular_target": "guinea pig Bradykinin Receptor B2 (BK2), BDKRB2 (gene 100135486) (UniProt O70526)", "sequence (O70526 whole entry, looked up)": "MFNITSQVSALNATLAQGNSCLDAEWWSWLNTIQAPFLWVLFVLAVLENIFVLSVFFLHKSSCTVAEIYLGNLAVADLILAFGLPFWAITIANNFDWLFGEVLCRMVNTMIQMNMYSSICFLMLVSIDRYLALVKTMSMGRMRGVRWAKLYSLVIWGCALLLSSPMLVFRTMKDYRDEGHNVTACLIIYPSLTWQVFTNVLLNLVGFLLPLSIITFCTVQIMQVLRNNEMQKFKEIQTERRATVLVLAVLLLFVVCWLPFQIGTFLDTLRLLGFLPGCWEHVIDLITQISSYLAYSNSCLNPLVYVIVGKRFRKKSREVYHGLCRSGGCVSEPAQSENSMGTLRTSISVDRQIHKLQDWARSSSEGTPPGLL", "experiment": "NVS_GPCR_gBK2: NovaScreen (NVS) G Protein-Coupled Receptor Assay for guinea pig Bradykinin Receptor B2 (BK2) (AID 2283292)", "how_it_was_run": "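Guinea pig ileum membrane preparation incubated 1 h with radioligand and test chemical; bound counts measured after filtration. Primary duplicate screening at 25 uM, then singleton concentration series with a 50 uM top dose; DMSO as baseline.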"}}, "note": "Inconclusive results are not listed. Active and inactive are the calls of the source. How the source made its calls: active means hit-call score of the fitted dose curve at least 0.9, where 1 is the maximum; inconclusive means response in the unintended direction; inactive means score below 0.9."}
{"molecule": "O=C1c2ccccc2C(=O)N1CCc1noc(-c2ccc(CN3CCCCCC3)s2)n1", "values": [{"measurement": "AC50", "setting": "[1]", "value": "3.11 µM (active)"}, {"measurement": "AC50", "setting": "[2]", "value": "9.19 µM (active)"}, {"measurement": "AC50", "setting": "[3]", "value": "4 µM (active)"}, {"measurement": "outcome", "setting": "[4]", "value": "inactive"}, {"measurement": "AC50", "setting": "[5]", "value": "5.59 µM (active)"}]}
{"molecule": "O=C(O)c1ccccc1-n1cc(C(=O)O)c(=O)c2cc(Nc3c(F)cc(F)cc3Cl)c(Cl)cc21", "values": [{"measurement": "outcome", "setting": "[6]", "value": "inactive"}]}
{"molecule": "COc1cccc([C@H](O)C2CCN(CCc3ccc(F)cc3)CC2)c1OC", "values": [{"measurement": "AC50", "setting": "[3]", "value": "25 µM (active)"}, {"measurement": "AC50", "setting": "[4]", "value": "5.58 µM (active)"}, {"measurement": "AC50", "setting": "[7]", "value": "0.26 µM (active)"}]}
{"molecule": "CC[C@H](NC(=O)c1cc(F)ccc1NS(=O)(=O)c1cccc2cccnc12)c1ccccc1", "values": [{"measurement": "outcome", "setting": "[8]", "value": "inactive"}]}
{"molecule": "COc1cc(C(=O)NC2CCN(C)CC2)ccc1Nc1ncc2c(n1)N(C1CCCC1)CC(F)(F)C(=O)N2C", "values": [{"measurement": "AC50", "setting": "[1]", "value": "0.76 µM (active)"}, {"measurement": "AC50", "setting": "[9]", "value": "3.34 µM (active)"}, {"measurement": "AC50", "setting": "[2]", "value": "3.85 µM (active)"}, {"measurement": "AC50", "setting": "[10]", "value": "2.81 µM (active)"}, {"measurement": "AC50", "setting": "[3]", "value": "8.4 µM (active)"}, {"measurement": "outcome", "setting": "[4]", "value": "inactive"}, {"measurement": "AC50", "setting": "[5]", "value": "7.27 µM (active)"}, {"measurement": "AC50", "setting": "[7]", "value": "15.5 µM (active)"}]}
{"molecule": "O=c1ccc2ccccc2o1", "values": [{"measurement": "outcome", "setting": "[9]", "value": "inactive"}]}
{"molecule": "Cc1occc1C(=O)Nc1ccc(C(=O)N2CCC(F)(F)/C(=C\\C(=O)N3CCC(N4CCCCC4)CC3)c3ccccc32)cc1", "values": [{"measurement": "AC50", "setting": "[1]", "value": "2.76 µM (active)"}, {"measurement": "outcome", "setting": "[9]", "value": "inactive"}, {"measurement": "AC50", "setting": "[2]", "value": "6.08 µM (active)"}, {"measurement": "AC50", "setting": "[3]", "value": "0.579 µM (active)"}, {"measurement": "outcome", "setting": "[4]", "value": "inactive"}, {"measurement": "AC50", "setting": "[7]", "value": "3.24 µM (active)"}]}
{"molecule": "CCCCCCCCN(C)CCCCCCCC", "values": [{"measurement": "outcome", "setting": "[8]", "value": "inactive"}]}
{"molecule": "COc1ccc2cc(S(=O)(=O)N[C@H](CC(=O)N[C@H](Cc3ccc(CN4[C@H](C)CCC[C@@H]4C)cc3)C(=O)N(C)C(C)C)c3ccc4c(c3)OCO4)ccc2c1", "values": [{"measurement": "AC50", "setting": "[2]", "value": "15.7 µM (active)"}, {"measurement": "AC50", "setting": "[10]", "value": "13.8 µM (active)"}, {"measurement": "AC50", "setting": "[3]", "value": "16.8 µM (active)"}, {"measurement": "outcome", "setting": "[4]", "value": "inactive"}, {"measurement": "outcome", "setting": "[5]", "value": "inactive"}, {"measurement": "AC50", "setting": "[7]", "value": "23.9 µM (active)"}]}
